Reference: PubChem BioAssay (NCI)
The panel holds about 79,000 compounds, 15% with a hit somewhere; the sample as a whole holds those more often. Active and inactive are the calls of the source. No stated cut-off is given here; in the data, active means growth inhibition above about 70%; inactive means the rest.

Key:
[1] = NCI Yeast Anticancer Drug Screen. Data for the wt1 strain (AID 149);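 further: 0% = growth of vehicle-treated wt1 cultures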; settings: S. cerevisiae wt1 strain (SPY 50644) growth inhibition, stronger effect = higher value
Summary of the method: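 Yeast wt1 strain exposed to compounds; growth inhibition measured relative to vehicle-treated controls.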

[2] = NCI Yeast Anticancer Drug Screen. Data for the rad50EPP+ strain (AID 151);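 further: 0% = growth of vehicle-treated control cultures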; settings: S. cerevisiae rad50 mutant strain, stronger effect = higher value
Summary of the method: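 Yeast strain carrying rad50 alteration (rad50EPP+) exposed to compounds; growth inhibition measured relative to vehicle-treated controls.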

[3] = NCI Yeast Anticancer Drug Screen. Data for the rad50 strain (AID 155);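 further: 0% = growth of vehicle-only cultures of the same strain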; settings: S. cerevisiae rad50 strain growth inhibition, stronger effect = higher value
Summary of the method: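 Yeast carrying a defined DNA repair defect were exposed to test compounds, and growth was compared with vehicle-treated controls to give percent inhibition.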

[4] = NCI Yeast Anticancer Drug Screen. Data for the mec2-1 strain (AID 157); settings: S. cerevisiae mec2-1 strain, stronger effect = higher value
Summary of the method: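 mec2-1 yeast strain, carrying an alteration in DNA damage repair or cell cycle control, was exposed to compounds; growth inhibition was measured relative to vehicle-treated controls.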

[5] = NCI Yeast Anticancer Drug Screen. Data for the rad14 strain (AID 159);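 further: 0% = growth of vehicle-treated control cultures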; settings: S. cerevisiae rad14 strain growth inhibition, stronger effect = higher value
Summary of the method: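 Yeast cells carrying a defined DNA-repair defect were exposed to compounds, and growth inhibition was calculated relative to vehicle-treated control cultures.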

[6] = NCI Yeast Anticancer Drug Screen. Data for the sgs1 mgt1 strain (AID 161);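 further: 0% = growth of cultures given vehicle only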; settings: S. cerevisiae sgs1 mgt1 strain, stronger effect = higher value
Summary of the method: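 Growth of a repair-deficient yeast mutant was monitored after compound treatment and expressed as inhibition relative to vehicle-treated cultures.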

[7] = NCI Yeast Anticancer Drug Screen. Data for the CLN2oe strain (AID 163);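 further: 0% = growth of vehicle-only control cultures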; settings: S. cerevisiae CLN2oe strain, stronger effect = higher value
Summary of the method: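 Yeast cells carrying a defined cell-cycle control alteration were exposed to test compounds. Growth inhibition was scored against vehicle-treated control cultures.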

[8] = NCI Yeast Anticancer Drug Screen. Data for the cln2 rad14 strain (AID 165);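 further: 0% = growth equal to vehicle treated cultures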; settings: S. cerevisiae cln2 rad14 strain, stronger effect = higher value
Summary of the method: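 Yeast carrying cln2 and rad14 alterations (cell cycle control and DNA damage repair) were exposed to compounds. Growth inhibition was measured against vehicle-treated controls.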

[9] = NCI Yeast Anticancer Drug Screen. Data for the bub3 strain (AID 167); settings: S. cerevisiae bub3 mutant strain, stronger effect = higher value
Summary of the method: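 Compounds were applied to a genetically altered yeast strain carrying a cell-cycle control defect. Growth inhibition was scored against vehicle-treated controls.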

[10] = NCI Yeast Anticancer Drug Screen. Data for the wt2 strain (AID 169);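 further: 0% = growth of vehicle-treated yeast cultures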; settings: S. cerevisiae wt2 strain growth inhibition, stronger effect = higher value
Summary of the method: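 Yeast cells were exposed to test compounds, and growth inhibition was measured relative to vehicle-treated controls.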

[11] = NCI Yeast Anticancer Drug Screen. Data for the mlh1 strain (AID 171);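 further: 0% = growth of vehicle-treated control cultures of the same strain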; settings: S. cerevisiae mlh1 strain growth inhibition, stronger effect = higher value
Summary of the method: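 Yeast carrying a defined genetic alteration in DNA damage repair or cell cycle control were exposed to test compounds. Growth inhibition was measured relative to vehicle-treated controls.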

[12] = NCI Yeast Anticancer Drug Screen. Data for the sgs1 strain (AID 173);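 further: 0% = growth of vehicle-only control cultures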; settings: S. cerevisiae sgs1 mutant, stronger effect = higher value
Summary of the method: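 Yeast mutant strains carrying defined defects in DNA damage repair or cell cycle control were exposed to test compounds. Growth inhibition was scored against vehicle-treated controls.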

[13] = NCI Yeast Anticancer Drug Screen. Data for the mlh1 rad18 strain (AID 175); settings: S. cerevisiae mlh1 rad18 strain growth inhibition, stronger effect = higher value
Summary of the method: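 Growth inhibition of the yeast strain was measured after compound exposure and expressed relative to vehicle-treated controls. The strain carries defined defects in DNA damage repair.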

[14] = NCI Yeast Anticancer Drug Screen. Data for the rad18 strain (AID 177); settings: S. cerevisiae rad18 mutant growth inhibition, stronger effect = higher value
Summary of the method: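 Yeast carrying a defined DNA damage repair alteration were exposed to compounds. Growth inhibition was expressed relative to vehicle-treated controls.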

[15] = at 5.0 µM (retest, dose inferred, filed as 0.5)
[16] = at 50.0 µM (retest, dose inferred, filed as 5.0)

Measured: growth inhibition

CCOC(=O)C1=C(C)NC(C)=C(C(=O)OCC)C1c1cccc([N+](=O)[O-])c1
inactive: [1]; at 1.2 µM -53% | [1]; at 3.7 µM -41% | [1]; at 11.0 µM -22% | [1]; at 33.0 µM 37% | [2]; at 1.2 µM -54% | [2]; at 3.7 µM -78% | [2]; at 11.0 µM -91% | [2]; at 33.0 µM -93% | [2]; at 100.0 µM -103% | [3]; at 1.2 µM -39% | [3]; at 3.7 µM 0% | [3]; [15] 34% | [3]; at 11.0 µM 31% | [3]; at 33.0 µM 65% | [4]; at 1.2 µM -36% | [4]; at 3.7 µM -16% | [4]; [15] 35% | [4]; at 11.0 µM -10% | [4]; at 33.0 µM 30% | [4]; at 50.0 µM 37.1% | [5]; at 1.2 µM -39% | [5]; at 3.7 µM -32% | [5]; at 11.0 µM -17% | [5]; at 33.0 µM 25% | [6]; [15] -15% | [6]; [16] 22% | [7]; at 1.2 µM -31% | [7]; at 3.7 µM -34% | [7]; at 11.0 µM -23% | [7]; at 33.0 µM 31% | [8]; [15] 45% | [8]; [16] 54% | [9]; at 1.2 µM -21% | [9]; at 3.7 µM -5% | [9]; [15] 29% | [9]; at 11.0 µM 4% | [9]; at 33.0 µM 22% | [9]; [16] 40% | [10]; at 1.2 µM -43% | [10]; at 3.7 µM -44% | [10]; at 11.0 µM -13% | [10]; at 33.0 µM 45% | [11]; at 1.2 µM -74% | [11]; at 3.7 µM -39% | [11]; at 11.0 µM -29% | [11]; at 33.0 µM 51% | [12]; at 1.2 µM -18% | [12]; at 3.7 µM -14% | [12]; at 11.0 µM 13% | [12]; at 33.0 µM 60% | [13]; [15] 30% | [14]; at 1.2 µM 5% | [14]; at 3.7 µM 32% | [14]; at 11.0 µM 33% | [14]; at 33.0 µM 60%
active: [1]; at 100.0 µM 88% | [3]; [16] 80% | [3]; at 50.0 µM 90.8% | [3]; at 100.0 µM 88% | [4]; [16] 76% | [4]; at 100.0 µM 83% | [5]; at 100.0 µM 88% | [7]; at 100.0 µM 87% | [9]; at 100.0 µM 73% | [10]; at 100.0 µM 92% | [11]; at 100.0 µM 86% | [12]; at 100.0 µM 86% | [13]; [16] 75% | [13]; at 50.0 µM 90.7% | [14]; at 100.0 µM 83%

COC(=O)C1(N2CCOCC2)CCC([C@@H](c2ccccc2)C(C)[N+](=O)[O-])C1 (stereo not given in full)
inactive: [1]; at 1.2 µM -3% | [1]; at 3.7 µM -2% | [1]; at 11.0 µM -2% | [1]; at 33.0 µM -3% | [1]; at 100.0 µM 4% | [2]; at 1.2 µM 2% | [2]; at 3.7 µM 3% | [2]; at 11.0 µM 15% | [2]; at 33.0 µM 54% | [3]; at 1.2 µM 0% | [3]; at 3.7 µM 2% | [3]; [15] 11% | [3]; at 11.0 µM 17% | [3]; at 33.0 µM 43% | [3]; [16] -3% | [3]; at 50.0 µM 57.2% | [4]; at 1.2 µM -3% | [4]; at 3.7 µM 1% | [4]; [15] 0% | [4]; at 11.0 µM 4% | [4]; at 33.0 µM 4% | [4]; [16] 2% | [4]; at 50.0 µM 26.4% | [4]; at 100.0 µM 34% | [5]; at 1.2 µM 1% | [5]; at 3.7 µM 1% | [5]; at 11.0 µM 6% | [5]; at 33.0 µM 9% | [5]; at 100.0 µM 39% | [6]; [15] 0% | [6]; [16] -2% | [6]; at 50.0 µM 20.6% | [7]; at 1.2 µM -9% | [7]; at 3.7 µM -4% | [7]; at 11.0 µM -10% | [7]; at 33.0 µM -3% | [7]; at 100.0 µM 9% | [9]; at 1.2 µM -1% | [9]; at 3.7 µM -12% | [9]; [15] 1% | [9]; at 11.0 µM -8% | [9]; at 33.0 µM -13% | [9]; [16] -29% | [9]; at 50.0 µM -2.55% | [9]; at 100.0 µM 24% | [10]; at 1.2 µM -2% | [10]; at 3.7 µM -3% | [10]; at 11.0 µM -4% | [10]; at 33.0 µM -4% | [10]; at 100.0 µM 11% | [11]; at 1.2 µM -3% | [11]; at 3.7 µM -2% | [11]; at 11.0 µM 1% | [11]; at 33.0 µM 3% | [11]; at 100.0 µM 25% | [12]; at 1.2 µM -1% | [12]; at 3.7 µM -1% | [12]; at 11.0 µM 1% | [12]; at 33.0 µM 7% | [12]; at 100.0 µM 49% | [13]; [15] 3% | [13]; [16] 3% | [13]; at 50.0 µM 27.5% | [14]; at 1.2 µM 1% | [14]; at 3.7 µM 2% | [14]; at 11.0 µM 6% | [14]; at 33.0 µM 14%
active: [2]; at 100.0 µM 86% | [3]; at 100.0 µM 94% | [14]; at 100.0 µM 82%
